High-throughput results: PubChem, National Center for Advancing Translational Sciences (NCATS)
This is a sample that favours compounds with a hit; in the whole collection about 9% have one here.
HPGD block: HPGD (human) dehydrogenase inhibition; purified HPGD, NADH fluorescence kinetic, PGE2 substrate; P15428; AID 894; hit rate 4.3% among 150,000; Potency, µM, actives largely listed as inhibitors
Target sequence (P15428 whole entry, looked up): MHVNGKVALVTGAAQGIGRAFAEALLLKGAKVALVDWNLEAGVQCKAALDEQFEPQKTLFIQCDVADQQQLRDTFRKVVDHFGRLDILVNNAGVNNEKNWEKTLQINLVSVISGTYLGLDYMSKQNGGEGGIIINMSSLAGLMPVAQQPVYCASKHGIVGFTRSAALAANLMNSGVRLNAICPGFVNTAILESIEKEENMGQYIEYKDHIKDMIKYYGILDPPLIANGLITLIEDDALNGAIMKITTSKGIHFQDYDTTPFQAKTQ
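NADH formation kinetics: reaction with 30 uM PGE2 and 1 mM NAD+ (final), 20 nM enzyme, Tris-HCl pH 8 with Tween 20, after 15 min compound preincubation at room temperature. Fluorescence change, last versus first of five reads.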
IMPase inh: IMPase inhibition in cells; AID 901; CHO-M1 cells, IP1 accumulation, HTRF TR-FRET ratio; P97697; inhibition (IP1 accumulation), % at 46.1 µM; 120,000 tested, under 10 active; active = well fitted curve in the direction sought with a large enough effect in the signal ratio, not every such curve was filed as active; inconclusive = small, poorly fitted or top-dose-only effect, or a change in a side signal; inactive = no such curve, though single readings can be large or run the other way; the % refers to the signal ratio;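 note: cells stimulated with carbachol in lithium chloride buffer; higher means more IMPase inhibition seen as more IP1 and lower FRET ratio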
Target sequence (P97697 whole entry, looked up): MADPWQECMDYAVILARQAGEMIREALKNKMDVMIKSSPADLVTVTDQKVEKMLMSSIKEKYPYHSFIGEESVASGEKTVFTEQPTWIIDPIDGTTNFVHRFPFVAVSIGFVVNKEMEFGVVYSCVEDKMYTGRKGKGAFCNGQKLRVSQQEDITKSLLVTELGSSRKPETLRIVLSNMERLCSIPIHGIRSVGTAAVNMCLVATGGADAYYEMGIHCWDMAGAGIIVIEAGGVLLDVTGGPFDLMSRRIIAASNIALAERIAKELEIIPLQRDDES
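The IP-One HTRF competitive assay in carbachol-stimulated CHO-M1 cells quantifies cellular IP1. Compounds spanned up to 46 uM final, and activity is expressed as AC50 from concentration-response fits of the ratio and donor data.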
ALDH1A1 inh: ALDH1A1 (human) enzyme inhibition; Purified ALDH1A1, NADH fluorescence, propionaldehyde substrate; Potency, µM (series often up to 75.3 µM), usual class: inhibitors; hit rate 7.3% among 220,000; AID 1030
A number is an active result; . = inactive; ? = inconclusive; / = not tested or not shown; [ ] = remark or other dose. Unless noted, calls come from the whole dose curve; as a rule, active = well fitted inhibition curve with a large enough effect (not every such curve was filed as active); inconclusive = small, poorly fitted or top-dose-only effect, or another doubt; inactive = no such curve, though single readings can be large or run the other way.

SMILES | HPGD block | IMPase inh | ALDH1A1 inh
O=C(/C=C/c1ccc([N+](=O)[O-])cc1)OCc1cnc(-c2ccccc2)o1 | / | / | .
CN1CCN(c2ccc(C(=O)c3ccc(F)cc3)cc2)CC1 | . | . | .
CC(C)=NOCc1ccc(-c2cc(-c3ccccc3)no2)cc1 | / | / | .[13.5 µM]
Cc1ccc(NC(=O)c2cc(-c3ccco3)on2)cc1C | ? | . | ?
CCn1c(SCC(=O)NNC(=O)c2ccc(OC)cc2)nnc1-c1ccco1 | / | / | .
CC(=O)c1cccc(S(=O)(=O)NC2CCCCCC2)c1 | . | / | 10µM
O=S(=O)(N/N=C/c1ccc2c(c1)OCCO2)c1ccc(Cl)cc1 | . | . | .
COc1ccc(Nc2cc(C)nc3nc(C)nn23)cc1Cl | . | . | .
COc1ccc(N(CC(=O)NN=C2CCCC2)S(=O)(=O)c2ccccc2)cc1 | . | . | .
Cc1cccc(C)c1Nc1oc(-c2ccccc2)nc1-c1cccc2ccccc12 | . | / | .
CC1=CC(=O)N(c2ccc(C)cc2)C1c1ccc(Cl)cc1 (stereo not drawn) | 22µM | / | .
CC(=O)Nc1sc(N/N=C\c2ccco2)nc1-c1cccs1 | 32µM | . | 18µM
COc1ccc(NS(=O)(=O)c2ccc(SC)cc2)c(OC)c1 | . | . | 8.91µM
COC(=O)c1sc(NC(=O)CSc2nncs2)c(C(=O)OC)c1C | 2.82µM | . | ?
COc1ccccc1-c1noc(-c2ccccc2C(=O)Nc2cccnc2)n1 | . | . | ?
O=C(NC(=S)Nc1ccc(C(=O)N2CCOCC2)cc1)c1ccc([N+](=O)[O-])cc1 | 0.71µM | . | 10µM
Cc1ccccc1-c1nnc(CN2CCN(c3cccc(C)c3C)CC2)o1 | / | . | /
O=C(NCc1cccnc1)c1ccc([N+](=O)[O-])o1 | / | / | .
CN(C)c1ccc(NS(=O)(=O)c2ccc(-c3csnn3)cc2)cc1 | / | / | 8.9µM
COc1ccc(NC(=O)CCCN2C(=O)/C(=C\c3ccco3)SC2=S)cc1 | . | . | 25.1µM
COc1ccc(N2CCCn3c2nc2c3c(=O)n(Cc3ccccc3F)c(=O)n2C)c(OC)c1 | ? | . | 11.2µM
Cc1ccc(S(=O)(=O)N2CCOCC2)cc1C(=O)N1c2ccccc2Sc2ccccc21 | . | . | .
CCN(CC)CCN1C(=O)C(O)=C(C(=O)c2cc3ccccc3o2)C1c1cccnc1 (stereo not drawn) | . | ? | .
CC(C)OCC(O)CN1CCNCC1 (stereo not drawn) | . | . | .
O=[N+]([O-])c1cc(S(=O)(=O)N2CCCC2)ccc1N/N=C/c1cccnc1 | . | / | .
SMILES | HPGD block | IMPase inh | ALDH1A1 inh
O=C(O)CC(NC(=O)c1cccc([N+](=O)[O-])c1)c1ccc2c(c1)OCO2 (stereo not drawn) | / | / | .
CSc1nc(-c2ccco2)nn1C(=O)c1ccc(C)cc1 | ? | . | .
CCN(CC)C(=O)c1c(Cl)nc(C)c([N+](=O)[O-])c1C | . | . | .
CCn1ncc(CNC(=O)c2cccc([N+](=O)[O-])c2)c1C | . | . | .
Cc1cccc(N2CCN(CCCNC(=O)c3nnc(Cc4c(F)cccc4Cl)o3)CC2C)c1 (stereo not drawn) | / | . | /
O=C(c1cc(-c2ccco2)on1)N1CCN(c2ccccc2)CC1 | . | . | 14µM
Cc1nc(NCc2ccccc2)c2nc(-c3ccccc3)n(C3CCN(Cc4ccccc4)C3)c2n1 (stereo not drawn) | . | / | ?
Cc1cc(NS(=O)(=O)c2ccc(NC(=S)NC(=O)c3ccc(C(C)(C)C)cc3)cc2)no1 | 18µM | / | 13µM
OCCC1CN(Cc2ccc(Oc3ncccn3)cc2)CCN1C1CCCC1 (stereo not drawn) | / | / | .
Cc1cccc(C)c1NC(=O)C1(N(Cc2ccco2)C(=O)CC2NC(=O)NC2=O)CCCC1 (stereo not drawn) | . | . | .
CCc1nc(N2CCN(C(=O)c3ccco3)CC2)c2c3c(sc2n1)CCCC3 | . | . | ?
Cc1ccsc1C(=O)OCC(=O)NC1CCS(=O)(=O)C1 (stereo not drawn) | / | / | .
CCN(CC)S(=O)(=O)c1cccc(NC(=O)/C=C/c2ccc([N+](=O)[O-])cc2)c1 | . | . | .
COCCSc1ccccc1C(=O)Nc1ccccc1C#N | / | / | .
O=c1cc(CO)oc(C(Nc2ccccn2)c2ccc(C(F)(F)F)cc2)c1O (stereo not drawn) | . | . | ?
Cc1nc(N2CCOCC2)nc(N2CCCCC2)c1[N+](=O)[O-] | . | / | 16µM
CN(c1cccc(Cl)c1)S(=O)(=O)c1cccc(C(=O)Nc2ccc3c(c2)CCC3)c1 | . | / | 11.2µM
N#CCC(CNc1ncc(C(F)(F)F)cc1Cl)OC(=O)c1cccc([N+](=O)[O-])c1 (stereo not drawn) | . | . | ?
CCC(=O)OC1c2ccccc2C(=O)N1Cc1ccccc1 (stereo not drawn) | . | . | .
O=C(Cc1ccc2c(c1)OCCO2)c1c(O)cc(O)cc1O | 20µM | . | ?
COc1ccc(CSC2=CS(=O)(=O)c3ccccc3N2)cc1 | / | / | .
Nc1ccc(N(c2ccccc2)c2ccc(N)cc2)cc1 | . | . | 8.9µM
COc1ccc(C(=O)N2CCC3(CCCN(C(=O)Nc4cccc(C#N)c4)C3)CC2)cc1 | . | / | ?
Cc1ccc(-n2c(SCC(=O)NCc3ccco3)nc3sc(C)c(C)c3c2=O)cc1 | ? | . | .
O=C(COC(=O)c1ccc(NS(=O)(=O)c2ccc(F)c(F)c2)cc1)NCC1CCCO1 (stereo not drawn) | / | / | .
SMILES | HPGD block | IMPase inh | ALDH1A1 inh
N[C@H]1[C@@H](C(=O)O)[C@H]2C=C[C@H]1C2 | . | / | 0.501µM
CC1CCCC(NC(=O)COC(=O)c2ccc(N(C)C)cc2)C1C (stereo not drawn) | ? | . | .
Cc1onc(-c2ccccc2Cl)c1C(=O)Nc1nnc(-c2cccc([N+](=O)[O-])c2)s1 | . | . | ?
N#CC(C#N)=Cc1ccc(OCC(=O)N2CCOCC2)cc1 | / | / | 8.9µM
COC(=O)c1ccc(C(NC(=O)OCc2ccccc2)/C(=C/[C@@H](C)C(=O)N(C)Cc2cccnc2)c2cccnc2)cc1 (stereo partly drawn) | . | / | .
C/C(=N/NC(=S)Nc1cccc(C)c1)c1cccc([N+](=O)[O-])c1 | / | / | 8.9µM
O=C(Nc1ccc(F)cc1)Nc1ccccc1F | / | / | .
Cc1nnc(SCC(=O)Nc2ccc(N(C)C)cc2)n(N)c1=O | / | / | .
CN(C)S(=O)(=O)c1ccc(NC(=O)CN2CCC(Cc3ccccc3)CC2)cc1 | / | / | .
O=C(CSc1nc(-c2ccco2)cc(C(F)(F)F)n1)Nc1ccc2c(c1)CCC2 | . | . | .
CC(=O)Nc1cccc(NC(=O)C2CC3CCC2C3)c1 (stereo not drawn) | . | . | .
COc1ccccc1CNC(=O)CSc1ccc(-c2cccc([N+](=O)[O-])c2)nn1 | / | / | .
Cc1ccc(C(=O)COC(=O)CCC(=O)NC2CCCCC2)cc1[N+](=O)[O-] | / | / | .
O=C1COc2ccc(C(=O)CCl)cc2N1 | / | / | 0.11µM
CCn1c(SCC(=O)NCC2CCCO2)nnc1-c1c[nH]c2ccccc12 (stereo not drawn) | 32µM | . | .
Cc1c(C)n(CC(O)CN2C(=O)c3ccccc3S2(=O)=O)c2ccccc12 (stereo not drawn) | 20µM | . | 14µM
COC(=O)c1c(NC(=O)c2nc3ccccc3s2)sc2c1CCN(C(C)=O)C2 | . | . | 12.6µM
O=C(CCC(=O)Nc1ccccc1)NNC(=O)C(c1ccccc1)c1ccccc1 | . | . | .
